Data: the supplement of paper PMC10849652
About 7,900 targets were measured; listed, in parts, are those with a hit and a random draw of the rest. About 0.6% of all pairs of compound and target were hits.

Columns and labels:
Experiment in all cases: log2 fold change, soluble protein after heating vs DMSO (PISA); higher = thermal stabilisation; K562 cells, 10 uM, 30 min; active = over 0.2 and 3.5 SD of the protein, either way, in both replicates (recomputed)
[1] = compound: CC1=C(C=C(C=C1)NC(=O)C2=CC(=CC=C2)C(C)(C)C#N)NC3=CC4=C(C=C3)N=CN(C4=O)C
Summary of the method: (§1)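 K562 cells at 2×10^6 cells/mL were given 10 μM compound for 30 min. Aliquots then went through 3 min of heating across 48°C-58°C, were pooled, and were extracted in PBS with 0.5% NP-40 at 4°C, and the supernatant after 21,000xg for 90 min was quantified by TMTpro 16plex LC-MS/MS with channel sums equalised. Thermal stability relative to control samples, from duplicates, is given as log2 fold change.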

[2] = compound: CC1=C(C=C(C=C1)NC(=O)C2=CC(=CC=C2)N(C)C)NC(=O)C3=CC=C(C=C3)O
Summary of the method: as §1

[3] = compound: CC1=CC=C(C=C1)SC2=C3C=C(SC3=CN=C2)C(=O)N
Summary of the method: as §1

[4] = compound: CC1=NC(=CC=C1)C2=C(N=C(N2)C(C)(C)C)C3=CC4=NC=CN=C4C=C3
Summary of the method: as §1

Nexturastat A = compound: CCCCN(Cc1ccc(C(=O)NO)cc1)C(=O)Nc1ccccc1 [Nexturastat A]
Summary of the method: as §1

vemurafenib = compound: CCCS(=O)(=O)Nc1ccc(F)c(C(=O)c2c[nH]c3ncc(-c4ccc(Cl)cc4)cc23)c1F [vemurafenib]
Summary of the method: as §1

[5] = compound: CCCS(=O)(=O)Nc1ccc(F)c(C(=O)c2c[nH]c3ncc(Cl)cc23)c1F
Summary of the method: as §1

[6] = compound: CCCc1cc(C)[nH]c(=O)c1CNC(=O)c1cc(-c2ccnc(N3CCN(C)CC3)c2)cc2c1cnn2C(C)C
Summary of the method: as §1

givinostat = compound: CCN(CC)Cc1ccc2cc(COC(=O)Nc3ccc(C(=O)NO)cc3)ccc2c1 [givinostat]
Summary of the method: as §1

barasertib = compound: CCN(CCCOc1ccc2c(Nc3cc(CC(=O)Nc4cccc(F)c4)[nH]n3)ncnc2c1)CCOP(=O)(O)O [barasertib]
Summary of the method: as §1

[7] = compound: CC[C@@H]1C(=O)N(C)c2cnc(Nc3ccc(C(=O)NC4CCN(C)CC4)cc3OC)nc2N1C1CCCC1
Summary of the method: as §1

volasertib = compound: CC[C@@H]1C(=O)N(C)c2cnc(Nc3ccc(C(=O)N[C@H]4CC[C@H](N5CCN(CC6CC6)CC5)CC4)cc3OC)nc2N1C(C)C [volasertib]
Summary of the method: as §1

[8] = compound: CC[C@H](C)N1C=C(C2=C(C=C(C=C21)C3=CN=C(C=C3)N4CCNCC4)C(=O)NCC5=C(C=C(NC5=O)C)C)C
Summary of the method: as §1

epoxomicin = compound: CC[C@H](C)[C@@H](C(=O)N[C@@H]([C@@H](C)O)C(=O)N[C@@H](CC(C)C)C(=O)[C@]1(CO1)C)NC(=O)[C@H]([C@@H](C)CC)N(C)C(=O)C [epoxomicin]
Summary of the method: as §1

[9] = compound: CCn1c(C(=O)N(C2CC2)C2CC2)cc2c3c(ncn3C)c(Nc3cc(C)n(C)n3)nc21
Summary of the method: as §1

[10] = compound: CCn1cc(-c2ccnc3[nH]c(-c4cccc(CN(C)C)c4)cc23)c(-c2ccc(NC(=O)N(C)C)cc2)n1
Summary of the method: as §1

[11] = compound: CN(C)CC(=O)Nc1ccc2[nH]c(=O)c3ccccc3c2c1
Summary of the method: as §1

rosiglitazone = compound: CN(CCOC1=CC=C(C=C1)C[C@H]2C(=O)NC(=O)S2)C3=CC=CC=N3 (racemic) [rosiglitazone]
Summary of the method: as §1

[12] = compound: CN1C2=C(C3=C1C(=O)N(N=C3)CC4=CC(=CC=C4)N)SC(=C2)S(=O)C
Summary of the method: as §1

[13] = compound: CN1CCC(CNc2ccc3ncc(-c4cccc(OC(F)(F)F)c4)n3n2)CC1
Summary of the method: as §1

Measured: log2 fold change

IMMT isoform 2 (UniProt Q16891)
inactive: [1] 0.053 | [2] 0.074 | [3] -0.05 | [4] 0.002 | Nexturastat A -0.155 | vemurafenib -0.006 | [5] 0.018 | [6] 0.325 | givinostat 0.045 | barasertib 0.081 | [7] -0.043 | volasertib -0.046 | [8] -0.002 | epoxomicin -0.052 | [9] 0.074 | [10] -0.031 | [11] 0.086 | rosiglitazone -0.009 | [12] 0.067 | [13] 0.249

KLC2 (UniProt Q9H0B6)
UniProt Q9H0B6, sequence (Q9H0B6 whole entry, looked up): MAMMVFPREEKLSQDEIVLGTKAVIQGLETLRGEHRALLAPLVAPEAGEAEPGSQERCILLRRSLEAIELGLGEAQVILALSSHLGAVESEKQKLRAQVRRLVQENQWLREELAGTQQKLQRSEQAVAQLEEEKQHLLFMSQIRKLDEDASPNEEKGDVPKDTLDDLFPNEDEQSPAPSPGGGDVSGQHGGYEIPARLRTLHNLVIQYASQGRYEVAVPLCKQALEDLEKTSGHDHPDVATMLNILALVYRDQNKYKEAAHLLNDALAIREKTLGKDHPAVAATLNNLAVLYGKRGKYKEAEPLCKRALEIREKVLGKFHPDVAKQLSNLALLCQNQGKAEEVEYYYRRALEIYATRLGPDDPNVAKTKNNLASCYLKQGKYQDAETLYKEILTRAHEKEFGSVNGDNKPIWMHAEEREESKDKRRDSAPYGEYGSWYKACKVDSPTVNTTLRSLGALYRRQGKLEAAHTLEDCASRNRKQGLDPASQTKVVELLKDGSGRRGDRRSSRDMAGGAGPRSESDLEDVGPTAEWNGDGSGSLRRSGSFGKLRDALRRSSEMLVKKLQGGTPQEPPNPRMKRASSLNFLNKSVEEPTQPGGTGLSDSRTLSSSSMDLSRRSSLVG
inactive: [1] 0.025 | [2] -0.055 | [3] 0.021 | [4] 0.015 | Nexturastat A 0.001 | vemurafenib 0.012 | [5] 0.096 | [6] 0.001 | givinostat 0.044 | barasertib 0.006 | [7] -0.03 | volasertib -0.059 | [8] 0.038 | epoxomicin 0.015 | [9] -0.046 | [10] 0.02 | [11] -0.003 | rosiglitazone 0.057 | [12] -0.013 | [13] -0.131

ITPRIP (UniProt Q8IWB1)
UniProt Q8IWB1, sequence (Q8IWB1 whole entry, looked up): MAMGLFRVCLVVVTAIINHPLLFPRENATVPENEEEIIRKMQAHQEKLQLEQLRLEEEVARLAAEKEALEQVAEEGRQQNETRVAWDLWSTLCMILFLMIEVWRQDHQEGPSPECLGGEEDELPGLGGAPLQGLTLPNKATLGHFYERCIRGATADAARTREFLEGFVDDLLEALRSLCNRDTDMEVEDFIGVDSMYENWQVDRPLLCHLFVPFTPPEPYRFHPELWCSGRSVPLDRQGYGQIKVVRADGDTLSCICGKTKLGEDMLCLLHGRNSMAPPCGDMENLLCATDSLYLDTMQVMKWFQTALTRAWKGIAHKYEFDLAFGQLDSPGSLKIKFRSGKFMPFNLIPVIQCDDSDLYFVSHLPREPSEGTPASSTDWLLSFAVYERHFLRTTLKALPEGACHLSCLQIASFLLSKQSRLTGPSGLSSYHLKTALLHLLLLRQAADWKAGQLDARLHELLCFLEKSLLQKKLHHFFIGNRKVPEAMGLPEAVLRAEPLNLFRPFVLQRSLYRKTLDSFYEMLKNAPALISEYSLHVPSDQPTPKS
inactive: [1] -0.044 | [2] 0.007 | [3] -0.01 | [4] 0.081 | Nexturastat A 0.005 | vemurafenib 0.02 | [5] 0.061 | [6] -0.099 | givinostat 0.007 | barasertib 0.023 | [7] -0.037 | volasertib -0.148 | [8] -0.012 | epoxomicin -0.019 | [9] -0.016 | [10] 0.031 | [11] 0 | rosiglitazone 0.044 | [12] -0.111 | [13] -0.017

MGST3 (UniProt O14880)
UniProt O14880, sequence (O14880 whole entry, looked up): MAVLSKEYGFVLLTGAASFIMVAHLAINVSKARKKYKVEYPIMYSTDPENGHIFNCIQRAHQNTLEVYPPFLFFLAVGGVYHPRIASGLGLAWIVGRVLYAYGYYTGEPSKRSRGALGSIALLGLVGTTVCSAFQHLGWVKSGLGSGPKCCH
inactive: [1] -0.029 | [2] 0.005 | [3] 0 | [4] -0.049 | Nexturastat A 0.015 | vemurafenib -0.037 | [5] -0.011 | [6] -0.057 | givinostat 0.003 | barasertib 0.003 | [7] -0.005 | volasertib 0.048 | [8] -0.107 | epoxomicin -0.016 | [9] 0.066 | [10] -0.047 | [11] -0.017 | rosiglitazone -0.043 | [12] -0.027 | [13] 0.097

KCTD2 (UniProt Q14681)
UniProt Q14681, sequence (Q14681 whole entry, looked up): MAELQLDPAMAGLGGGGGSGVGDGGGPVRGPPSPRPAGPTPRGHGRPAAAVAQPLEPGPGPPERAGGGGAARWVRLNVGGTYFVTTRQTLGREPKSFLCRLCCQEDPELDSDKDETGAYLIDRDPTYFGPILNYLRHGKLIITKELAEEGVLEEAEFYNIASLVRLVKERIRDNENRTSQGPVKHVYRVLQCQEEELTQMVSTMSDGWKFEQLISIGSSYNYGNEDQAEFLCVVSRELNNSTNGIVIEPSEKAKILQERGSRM
inactive: [1] -0.421 | [2] 0.087 | [3] -0.343 | [4] -0.084 | Nexturastat A 0.072 | vemurafenib -0.164 | [5] -0.468 | [6] -0.163 | givinostat 0.078 | barasertib 0.018 | [7] 0.003 | volasertib 0.029 | [8] -0.033 | epoxomicin -0.052 | [9] 0.007 | [10] -0.024 | [11] -0.068 | rosiglitazone -0.024 | [12] 0.049 | [13] -0.623

INPP5B (UniProt P32019)
inactive: [1] 0.02 | [2] -0.06 | [3] -0.071 | [4] 0.007 | Nexturastat A 0.096 | vemurafenib -0.006 | [5] -0.004 | [6] 0.062 | givinostat 0.105 | barasertib 0.069 | [7] 0.021 | volasertib -0.04 | [8] 0.002 | epoxomicin 0.007 | [9] -0.029 | [10] 0.031 | [11] 0.057 | rosiglitazone 0.012 | [12] 0.12 | [13] 0.003

KDM5D isoform 3 (UniProt Q9BY66)
UniProt Q9BY66, sequence (Q9BY66 whole entry, looked up): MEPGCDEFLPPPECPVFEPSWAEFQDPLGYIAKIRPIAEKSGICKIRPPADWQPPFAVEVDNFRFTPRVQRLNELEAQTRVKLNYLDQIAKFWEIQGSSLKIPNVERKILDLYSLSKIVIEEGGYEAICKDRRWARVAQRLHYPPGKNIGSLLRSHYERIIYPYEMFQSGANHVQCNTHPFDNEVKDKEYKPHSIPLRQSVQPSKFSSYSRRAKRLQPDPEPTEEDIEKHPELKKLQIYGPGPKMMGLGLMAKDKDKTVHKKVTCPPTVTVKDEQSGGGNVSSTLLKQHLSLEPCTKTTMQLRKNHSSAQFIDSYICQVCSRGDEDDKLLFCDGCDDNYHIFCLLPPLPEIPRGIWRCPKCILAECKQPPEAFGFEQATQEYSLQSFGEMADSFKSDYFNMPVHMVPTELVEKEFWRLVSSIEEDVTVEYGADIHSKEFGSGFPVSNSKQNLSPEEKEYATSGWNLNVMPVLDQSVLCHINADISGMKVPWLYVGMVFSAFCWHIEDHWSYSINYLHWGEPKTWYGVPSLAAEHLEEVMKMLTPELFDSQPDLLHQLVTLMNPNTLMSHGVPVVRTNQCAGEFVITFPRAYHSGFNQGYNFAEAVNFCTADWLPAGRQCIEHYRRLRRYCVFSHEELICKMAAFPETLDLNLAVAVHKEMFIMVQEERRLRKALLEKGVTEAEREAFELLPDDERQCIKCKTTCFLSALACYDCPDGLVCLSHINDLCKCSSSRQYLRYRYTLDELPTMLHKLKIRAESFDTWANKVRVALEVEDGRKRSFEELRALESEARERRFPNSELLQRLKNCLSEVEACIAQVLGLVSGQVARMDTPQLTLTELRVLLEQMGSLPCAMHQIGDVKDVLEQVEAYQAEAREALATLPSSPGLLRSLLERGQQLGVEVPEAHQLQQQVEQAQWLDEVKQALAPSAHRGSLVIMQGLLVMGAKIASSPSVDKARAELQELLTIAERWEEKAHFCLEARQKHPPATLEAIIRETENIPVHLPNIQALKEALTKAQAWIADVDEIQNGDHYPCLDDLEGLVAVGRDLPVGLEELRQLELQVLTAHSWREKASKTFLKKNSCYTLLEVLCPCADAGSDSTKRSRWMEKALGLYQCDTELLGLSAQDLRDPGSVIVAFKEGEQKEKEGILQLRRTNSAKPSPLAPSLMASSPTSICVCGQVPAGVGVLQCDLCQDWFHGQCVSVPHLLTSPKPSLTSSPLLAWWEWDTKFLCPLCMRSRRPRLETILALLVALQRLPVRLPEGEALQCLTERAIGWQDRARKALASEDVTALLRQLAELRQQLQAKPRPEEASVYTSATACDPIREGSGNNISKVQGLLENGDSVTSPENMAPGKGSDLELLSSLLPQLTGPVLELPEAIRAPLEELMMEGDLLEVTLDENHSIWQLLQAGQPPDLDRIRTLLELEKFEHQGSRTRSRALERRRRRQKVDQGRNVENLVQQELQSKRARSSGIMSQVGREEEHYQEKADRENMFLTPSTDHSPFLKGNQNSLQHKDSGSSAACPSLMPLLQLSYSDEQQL
inactive: [1] -0.132 | [2] -0.144 | [3] 0.036 | [4] 0.039 | Nexturastat A -0.08 | vemurafenib 0.003 | [5] 0.128 | [6] -0.004 | givinostat 0.014 | barasertib 0.108 | [7] -0.305 | volasertib -0.404 | [8] 0.032 | epoxomicin 0.163 | [9] -0.01 | [10] 0.034 | [11] 0.223 | rosiglitazone 0.108 | [12] -0.14 | [13] -0.059

MED1 (UniProt Q15648)
UniProt Q15648, sequence (Q15648 whole entry, looked up): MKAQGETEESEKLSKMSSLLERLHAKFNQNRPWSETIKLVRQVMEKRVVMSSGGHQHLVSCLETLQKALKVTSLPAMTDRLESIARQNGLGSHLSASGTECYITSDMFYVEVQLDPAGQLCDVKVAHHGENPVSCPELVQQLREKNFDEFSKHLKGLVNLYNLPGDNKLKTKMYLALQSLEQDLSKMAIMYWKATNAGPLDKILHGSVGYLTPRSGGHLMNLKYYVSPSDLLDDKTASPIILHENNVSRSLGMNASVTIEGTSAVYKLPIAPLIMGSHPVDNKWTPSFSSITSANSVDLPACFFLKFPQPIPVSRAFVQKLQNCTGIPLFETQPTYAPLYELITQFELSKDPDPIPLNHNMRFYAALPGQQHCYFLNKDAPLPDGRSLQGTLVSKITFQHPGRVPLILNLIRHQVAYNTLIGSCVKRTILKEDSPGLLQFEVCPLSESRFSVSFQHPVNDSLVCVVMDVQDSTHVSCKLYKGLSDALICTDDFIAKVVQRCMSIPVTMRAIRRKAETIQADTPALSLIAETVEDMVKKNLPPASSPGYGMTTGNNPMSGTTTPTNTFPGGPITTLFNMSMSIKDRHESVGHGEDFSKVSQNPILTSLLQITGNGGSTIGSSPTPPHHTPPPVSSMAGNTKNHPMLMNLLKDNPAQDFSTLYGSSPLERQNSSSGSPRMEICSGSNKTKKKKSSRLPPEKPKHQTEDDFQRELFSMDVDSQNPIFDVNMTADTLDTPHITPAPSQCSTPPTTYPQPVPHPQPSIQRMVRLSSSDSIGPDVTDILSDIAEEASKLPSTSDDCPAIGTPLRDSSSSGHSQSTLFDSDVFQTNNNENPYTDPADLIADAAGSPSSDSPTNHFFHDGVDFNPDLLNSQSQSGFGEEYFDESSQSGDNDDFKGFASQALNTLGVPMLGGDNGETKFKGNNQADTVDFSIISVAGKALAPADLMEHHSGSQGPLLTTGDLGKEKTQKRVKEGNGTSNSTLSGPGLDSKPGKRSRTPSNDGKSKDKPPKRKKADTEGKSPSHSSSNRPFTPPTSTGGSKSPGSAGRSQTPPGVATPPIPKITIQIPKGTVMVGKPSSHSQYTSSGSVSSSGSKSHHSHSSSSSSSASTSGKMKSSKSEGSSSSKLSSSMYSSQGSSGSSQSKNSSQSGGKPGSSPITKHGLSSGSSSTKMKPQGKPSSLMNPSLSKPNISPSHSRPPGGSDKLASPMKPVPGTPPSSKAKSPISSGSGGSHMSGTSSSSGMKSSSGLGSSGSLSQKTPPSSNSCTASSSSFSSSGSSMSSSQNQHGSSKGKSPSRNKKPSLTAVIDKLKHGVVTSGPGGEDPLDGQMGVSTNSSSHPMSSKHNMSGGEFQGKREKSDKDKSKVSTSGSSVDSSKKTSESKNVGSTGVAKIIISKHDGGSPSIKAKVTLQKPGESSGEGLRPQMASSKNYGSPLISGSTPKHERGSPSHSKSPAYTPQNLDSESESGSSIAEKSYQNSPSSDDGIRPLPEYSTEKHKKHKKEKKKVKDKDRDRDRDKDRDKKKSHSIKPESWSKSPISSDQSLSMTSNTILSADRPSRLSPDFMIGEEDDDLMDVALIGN
inactive: [1] -0.043 | [2] 0.084 | [3] -0.067 | [4] -0.06 | Nexturastat A 0.079 | vemurafenib -0.028 | [5] -0.034 | [6] -0.006 | givinostat 0.001 | barasertib -0.023 | [7] 0.073 | volasertib 0.077 | [8] 0.076 | epoxomicin -0.051 | [9] -0.001 | [10] -0.04 | [11] -0.054 | rosiglitazone 0.001 | [12] 0.024 | [13] -0.025

MAST4 (UniProt O15021)
inactive: [1] 0.003 | [2] -0.246 | [3] 0.061 | [4] 0.044 | Nexturastat A -0.08 | vemurafenib 0.021 | [5] 0.055 | [6] 0.072 | givinostat -0.024 | barasertib 0.028 | [7] -0.059 | volasertib -0.22 | [8] 0.073 | epoxomicin 0.048 | [9] 0.056 | [10] -0.102 | [11] -0.009 | rosiglitazone 0.067 | [12] -0.115 | [13] -0.384

KTN1 (UniProt Q86UP2)
inactive: [1] -0.071 | [2] -0.051 | [3] 0.014 | [4] -0.002 | Nexturastat A 0.141 | vemurafenib 0.012 | [5] 0.027 | [6] 0.034 | givinostat 0.022 | barasertib 0.033 | [7] 0.039 | volasertib -0.242 | [8] 0.028 | epoxomicin 0.037 | [9] 0.091 | [10] 0.084 | [11] 0.006 | rosiglitazone -0.009 | [12] 0.127 | [13] -0.006

MAPRE3 (UniProt Q9UPY8)
UniProt Q9UPY8, sequence (Q9UPY8 whole entry, looked up): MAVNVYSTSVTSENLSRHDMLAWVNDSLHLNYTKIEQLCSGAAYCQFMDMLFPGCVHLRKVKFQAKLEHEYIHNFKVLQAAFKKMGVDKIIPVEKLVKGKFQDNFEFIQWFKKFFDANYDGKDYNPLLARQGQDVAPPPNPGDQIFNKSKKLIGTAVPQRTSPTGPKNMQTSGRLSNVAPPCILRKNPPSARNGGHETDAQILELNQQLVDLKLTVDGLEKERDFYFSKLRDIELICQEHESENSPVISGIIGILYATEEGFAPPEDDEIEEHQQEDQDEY
inactive: [1] 0 | [2] -0.002 | [3] -0.021 | [4] 0.074 | Nexturastat A -0.07 | vemurafenib 0.041 | [5] 0.06 | [6] 0.136 | givinostat -0.037 | barasertib 0.027 | [7] -0.105 | volasertib -0.226 | [8] 0.101 | epoxomicin 0.01 | [9] 0.009 | [10] -0.041 | [11] -0.009 | rosiglitazone 0.051 | [12] -0.068 | [13] -0.061
